Data from the supplement of paper PMC3414501.
Where a name gives a salt, the structure may show the parent alone. A number with no mark means an inactive call.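 The calls were made as follows: active = score above 5; some higher scores were not called.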

System: S. cerevisiae SK1 pCDA2-eGFP (USY613), sporulating
Test: CDA2-GFP sporulation assay sensitivity score (z-score vs DMSO controls); higher = stronger inhibition of sporulation, active = hit call of the paper

Row | SMILES | CDA2-GFP sporulation assay sensitivity score
1 | OCCOCCN1CCN(C2=Nc3ccccc3Sc3ccccc32)CC1 [Quetiapine hemifumarate] (stock concentration (mM, diluted 1:100): 7.7) | 9.6 (active)
2 | CC(=O)CCCCn1cnc2c1c(=O)n(C)c(=O)n2C [Lomifylline] (stock concentration (mM, diluted 1:100): 10) | -2.21
3 | NC[C@H]1CC[C@H](C(=O)Oc2ccc(CCC(=O)O)cc2)CC1 [Cetraxate hydrochloride] (stock concentration (mM, diluted 1:100): 9) | -0.06
4 | CCCN[C@H]1CCc2nc(N)sc2C1 [Pramipexole hydrochloride] (stock concentration (mM, diluted 1:100): 7.1) | -0.08
5 | CN(CCO)CC(O)Cn1cnc2c1c(=O)n(C)c(=O)n2C (stereo not given) [Xanthinol nicotinate] (stock concentration (mM, diluted 1:100): 10) | 2.12
6 | Cc1cn([C@H]2C=C[C@@H](CO)O2)c(=O)[nH]c1=O [Stavudine] (stock concentration (mM, diluted 1:100): 10) | -1.16
7 | CCOC(=O)C1=C(COCCN)NC(C)=C(C(=O)OC)C1c1ccccc1Cl (stereo not given) [Amlodipine base] (stock concentration (mM, diluted 1:100): 13.9) | 5.4 (active)
8 | O=C(c1ccccc1)c1ccc2n1CCC2C(=O)O (stereo not given) [Toradol] (stock concentration (mM, diluted 1:100): 6.8) | -1.05
9 | CN(Cc1cnc2nc(N)nc(N)c2n1)c1ccc(C(=O)N[C@@H](CCC(=O)O)C(=O)O)cc1 [Methotrexate] (stock concentration (mM, diluted 1:100): 14.6) | -2.22
10 | Cc1c(O)c(=O)ccn1C [Deferiprone] (stock concentration (mM, diluted 1:100): 10) | 2.38
11 | CN(CCOc1ccc(CC2SC(=O)NC2=O)cc1)c1ccccn1 (stereo not given) [Rosiglitazone maleate] (stock concentration (mM, diluted 1:100): 7.6) | 1.38
12 | CC(CCCCC(=O)Nc1ccc(C(F)(F)F)cc1)NCCc1cnc[nH]1 (stereo not given) (stock concentration (mM, diluted 1:100): 10) | 2.58
13 | CC[C@H]1OC(=O)[C@H](C)C(=O)[C@H](C)[C@@H](O[C@@H]2O[C@H](C)C[C@H](N(C)C)[C@H]2O)[C@](C)(OC)C[C@@H](C)C(=O)[C@H](C)[C@H]2N(CCCCn3cnc(-c4cccnc4)c3)C(=O)O[C@]12C [Telithromycin] (stock concentration (mM, diluted 1:100): 10) | 4.62
14 | COc1ccc2c(c1)c(CC(=O)O)c(C)n2C(=O)c1ccc(Cl)cc1 [Indomethacin] (stock concentration (mM, diluted 1:100): 10.5) | 0.38
15 | CCc1nn(CCCN2CCN(c3cccc(Cl)c3)CC2)c(=O)n1CCOc1ccccc1 [Nefazodone] (stock concentration (mM, diluted 1:100): 9.3) | 5.84 (active)
16 | COc1ccc(CCN(C)CCCC(C#N)(c2ccc(OC)c(OC)c2)C(C)C)cc1OC (stereo not given) (stock concentration (mM, diluted 1:100): 10) | 2.38
17 | CCN(CC)CC(=O)Nc1c(C)cccc1C [Lidocaine] (stock concentration (mM, diluted 1:100): 9.6) | 0.09
18 | OCc1cccnc1 [3-Pyridinemethanol] (stock concentration (mM, diluted 1:100): 10) | 2.69
19 | COCc1c(C(C)C)nc(C(C)C)c(/C=C/[C@@H](O)C[C@@H](O)CC(=O)O)c1-c1ccc(F)cc1 [Cerivastatin] (stock concentration (mM, diluted 1:100): 10) | 0.79
20 | Cc1cccc(C)c1NC(=O)C(C)N (stereo not given) [Tocainide] (stock concentration (mM, diluted 1:100): 10) | 0.62
21 | CC(C)C[C@H](NC(=O)[C@@H](COC(C)(C)C)NC(=O)[C@H](Cc1ccc(O)cc1)NC(=O)[C@H](CO)NC(=O)[C@H](Cc1c[nH]c2ccccc12)NC(=O)[C@H](Cc1cnc[nH]1)NC(=O)[C@@H]1CCC(=O)N1)C(=O)N[C@@H](CCCNC(=N)N)C(=O)N1CCC[C@H]1C(=O)NNC(N)=O [Goserelin acetate] (stock concentration (mM, diluted 1:100): 9.6) | 0.53
22 | CNCC[C@H](Oc1cccc2ccccc12)c1cccs1 [Duloxetine] (stock concentration (mM, diluted 1:100): 10) | 1.64
23 | N[C@@H]1CONC1=O [D-Cycloserine] (stock concentration (mM, diluted 1:100): 10) | 0.63
24 | O=[N+]([O-])c1cccc2cn[nH]c12 [7-Nitroindazole] (stock concentration (mM, diluted 1:100): 10) | 2.93
25 | CN(C)CCc1c[nH]c2ccc(Cn3cncn3)cc12 [Rizatriptan benzoate] (stock concentration (mM, diluted 1:100): 10) | -0.91
26 | O=C1CCc2ccc(OCCCCN3CCN(c4cccc(Cl)c4Cl)CC3)cc2N1 [Aripiprazole] (stock concentration (mM, diluted 1:100): 10) | -0.09
27 | O=C1c2c(O)cc(O)cc2OC(c2ccc(O)c(O)c2)C1O (stereo not given) [Taxifolin] (stock concentration (mM, diluted 1:100): 10) | -0.07
28 | O=C(O)COCCN1CCN([C@H](c2ccccc2)c2ccc(Cl)cc2)CC1 [Levocetirizine] (stock concentration (mM, diluted 1:100): 10.7) | -2.92
29 | O=C1Nc2ccc(Cl)cc2[C@@](C#CC2CC2)(C(F)(F)F)O1 [Efavirenz] (stock concentration (mM, diluted 1:100): 10.1) | -2.28
30 | CCCN1CCCC[C@H]1C(=O)Nc1c(C)cccc1C [Ropivacaine hydrochloride] (stock concentration (mM, diluted 1:100): 7.7) | 3.5
